Screens deposited in PubChem BioAssay by Paczesny and Yang Labs, IUPUI and University of Michigan.
This excerpt belongs to a sample that is enriched for hits.
ST2 inh: blocks human ST2 binding to IL-33 | Q01638 | inhibition, % for hits at 17 µM | AlphaLISA ST2-Fc/biotin-IL-33 interaction, 1 h | hit rate 2.3% among 78,000 | AID 1259354; in the data active = inhibition above about 30%
Target sequence (Q01638 whole entry, looked up): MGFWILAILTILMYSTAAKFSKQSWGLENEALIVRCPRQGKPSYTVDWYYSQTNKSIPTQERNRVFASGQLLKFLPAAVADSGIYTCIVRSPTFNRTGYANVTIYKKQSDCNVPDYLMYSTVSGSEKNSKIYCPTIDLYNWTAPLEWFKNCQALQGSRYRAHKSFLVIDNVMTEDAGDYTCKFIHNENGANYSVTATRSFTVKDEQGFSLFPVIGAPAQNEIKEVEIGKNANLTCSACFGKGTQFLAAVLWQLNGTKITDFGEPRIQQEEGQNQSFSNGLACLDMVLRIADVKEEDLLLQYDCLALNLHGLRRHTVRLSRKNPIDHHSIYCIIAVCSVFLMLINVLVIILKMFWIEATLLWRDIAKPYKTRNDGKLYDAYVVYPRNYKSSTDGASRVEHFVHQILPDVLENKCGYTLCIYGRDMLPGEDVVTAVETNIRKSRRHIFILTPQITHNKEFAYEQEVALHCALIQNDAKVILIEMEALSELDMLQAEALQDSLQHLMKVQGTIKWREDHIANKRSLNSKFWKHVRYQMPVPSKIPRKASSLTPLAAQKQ
The depositor's hits bear a star; i = inactive; ! = a repeat was not active.

SMILES	ST2 inh
O=C(O)C1C2C=CC(C2)C1C(=O)NCc1ccncc1 (stereo not drawn)	i
Cc1cc(C)n(CC2(CNCc3nc(-c4ccco4)no3)CC2)n1	i
COc1cc(/C=C2\SC(N3CCCCC3)=NC2=O)cc(OC)c1OC	i
Cc1ccc(S(=O)(=O)N=C2C=C(Nc3cccc(C)c3)C(=O)c3ccccc32)cc1	84%*
CCc1nnc(CN2CCCC3(C2)C(=O)Nc2ccccc23)o1 (stereo not drawn)	i
Cc1cc([N+](=O)[O-])ccc1NC(NC(=O)c1cccs1)C(=O)c1ccccc1 (stereo not drawn)	35%*
CCN(CCN1CCOCC1)C(=O)c1nc2ccccc2[nH]1	i
N#Cc1ccc([N+](=O)[O-])cc1C#N	i
CC1CC(C)CN(S(=O)(=O)c2ccc(F)c(C(N)=O)c2)C1 (stereo not drawn)	i
O=c1[nH]c(Nc2ccc(F)cc2)nnc1Cc1ccccc1	i
CCCSc1nnc2c(n1)OC(c1cccnc1)N(C(C)=O)c1ccccc1-2 (stereo not drawn)	i
CCOC(=O)c1sc2nc(C)nc(Nc3ccc(F)cc3)c2c1C	i
CCCn1cc(CN2CCN(c3cccc(C(C)C)n3)CC2)c(C)n1	i
Cc1cnccc1N1CCCN(Cc2ccc(C#CC(C)(C)O)cc2)CC1	i
COc1ccc(/C=c2\sc3n(c2=O)CN(c2ccc(C)cc2)CN=3)cc1	31%*
CCc1nc2cccnc2n1C1CCN(S(=O)(=O)c2ccc(C(C)(C)C)cc2)CC1	i
O=C1c2ccccc2C(=O)N1c1cccc(-c2csc(=Nc3ccccc3)n2CCO)c1	48%*
Cc1nn(-c2ccccc2)c2c1C(c1cccc([N+](=O)[O-])c1)C(C#N)=C(N)O2 (stereo not drawn)	i
COc1cc(/C=c2\sc3n(c2=O)CN(c2ccc(C)cc2)CN=3)c([N+](=O)[O-])cc1OC	38%*
COc1cc2c(cc1OC)C(C(=O)NCCN(C)C)C(c1ccccc1F)N(C)C2=O (stereo not drawn)	32%*
CCOc1cc(-c2nccn2CCN2CCNC2=O)ccc1O	i
Clc1ccc(-c2csc(=Nc3ccccc3)n2CCCN2CCOCC2)cc1	64%*
Cc1ccc2cccc(OC(=O)c3cc4ccccc4o3)c2n1	i
NC(N)=NS(=O)(=O)c1ccc(N=Cc2cc(Br)cc(Br)c2O)cc1	i
CCC(C)OC(=O)C1=C(C)NC2=C(C(=O)C(C(=O)OC)C(C)C2)C1c1ccccc1F (stereo not drawn)	i
SMILES	ST2 inh
O=C1CSC(c2ccccc2Cl)N1c1ccccc1 (stereo not drawn)	i
COc1ccc(Oc2nc3c(c(=O)n(Cc4ccccc4)c(=O)n3C)n2C)cc1	35%*
c1ccc(C2(CNc3ccccn3)CCCC2)cc1	i
Cc1nn(-c2ccc(F)cc2)c(C)c1C(=O)N1CCOC2(CNCCOC2)C1 (stereo not drawn)	i
O=[N+]([O-])c1ccccc1CN1CCN(c2ncccn2)CC1	31%*
O=C(c1c[nH]c2ccc(S(=O)(=O)Nc3ccccc3F)cc2c1=O)N1CCc2ccccc2C1	i
CCSc1nnc(NC(=O)CN2CCc3[nH]nc(C(C)C)c3C2)s1	i
Cc1ccoc1C(=O)N1CC[C@@H](c2ccc3c(c2)OCO3)[C@H](O)C1	i
COc1cc(C2C(C(=O)Nc3ccccn3)=C(C)NC3=C2C(=O)CC(C)(C)C3)ccc1O (stereo not drawn)	i
COC(=O)[C@@H]1CN(C(=O)CSC)CCN1C(=O)c1cccnc1	i
CCC(Sc1nnc(-c2ccc(C)cc2)n1C)C(=O)Nc1ccc(C(C)=O)cc1 (stereo not drawn)	i
Cc1cc(OCCCNC(C)C)cc(C(C)C)c1	i
COc1ccc(OC)c(S(=O)(=O)Nc2cccc(Br)c2)c1	i
Cc1c(C(=O)NCCCN2CCOCC2)oc2ccc(S(=O)(=O)N3CCCC3)cc12	i
O=C(Nc1ccccn1)c1cccc(S(=O)(=O)N2CCCCC2)c1	i
Cc1ccccc1Oc1ccc(N2C(=O)C3C4C=CC(C4)C3(C)C2=O)cc1 (stereo not drawn)	i
Cc1c(CC(Cl)(Cl)Cl)c2c(n1CCC(=O)O)CC(C)(C)CC2=O	i
OC(Cc1ccccc1)c1ccccc1 (stereo not drawn)	i
O=C(NCC1CCCN(Cc2ccc(-c3ccccc3Cl)o2)C1)c1cccnc1 (stereo not drawn)	i
Cc1ccc(N=c2oc3ccc(Br)cc3cc2C(N)=O)cc1	i
O=C(CN1C(=O)/C(=C\c2cccc(Cl)c2)Sc2ccccc21)NCCCN1CCOCC1	32%*
O=C(COc1ccccc1)N1CCN(c2ccc([N+](=O)[O-])c(NCCc3ccccc3)c2)CC1	33%*
O=C(CC1Sc2ccccc2NC1=O)Nc1ccccc1 (stereo not drawn)	i
Cc1ccc(/C=C2\C(=O)NN(c3ccc(Cl)c(Cl)c3)C2=O)s1	i
Cc1c(N=Cc2ccc(O)cc2O)c(=O)n(-c2ccccc2)n1C	i
